Consider 43 compounds from PubChem BioAssay (Tox21).

Assay [1] can be described thus: qHTS assay to identify small molecule antagonists of the retinoid acid receptor (RAR) signaling pathway - cell viability counter screen (AID 1159551). Also: nearly all actives have a fitted effect of over 35% in size. Also: potency is read from the fitted curve at half-maximal effect. The method, boiled down:
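Cytotoxicity counter screen in C3RL4 cells: 6 h compound exposure with 1 uM retinol (final), viability from cellular ATP by luminescence.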
Background: Quantitative high-throughput screening tests each substance at several concentrations.

The nature of assay [2]: qHTS assay to identify small molecule antagonists of the retinoic acid receptor (RAR) signaling pathway (AID 1159552; also: nearly all actives have a fitted effect of over 50% in size; also: potency is read from the fitted curve at half-maximal effect). The method in brief: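 Cells of the C3RL4 line were seeded, incubated overnight, then dosed with compounds in DMSO followed immediately by retinol (1 uM final). Six hours later luciferase detection reagent went in; signal was measured after 30 min at RT.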

A short description of assay [3]: qHTS assay to identify small molecule antagonists of the estrogen related receptor (ERR) signaling pathway from Tox21 library - cell viability counter screen (AID 1224834). Also: nearly all actives have a fitted effect of over 30% in size. Also: potency is read from the fitted curve at half-maximal effect. The method, boiled down:
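Cytotoxicity of test substances is gauged in the same ERR cells used for the antagonist screen, after 17.5 h of compound treatment at 37 C, by CellTiter-Fluor fluorescence measured after 30 min.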

The target of assay [4] is Luciferin 4-monooxygenase (Photinus pyralis) (UniProt P08659). The assay can be described thus: qHTS assay to identify small molecule inhibitors of firefly luciferase (AID 1224835). Also: nearly all actives have a fitted effect of over 25% in size. Also: potency is read from the fitted curve at half-maximal effect. As to activity change, negative = inhibition: series mostly up to about 120 µM. The method in brief:
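Biochemical qHTS: compounds run as interplate titrations against purified firefly enzyme, with D-luciferin and ATP each at its KM concentration. Light output recorded by CCD imaging.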

Assay [5] has as its system estrogen-related receptor alpha (ERRalpha) with PGC-1alpha coactivator, human. The assay can be described thus: qHTS assay to identify small molecule antagonists of the estrogen related receptor signaling pathway with the pleiotropic PPARgamma coactivator (PGC) (AID 1224821; calls by dose curve;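 also: series mostly up to about 46 µM; lower luminescence signal means antagonism of PGC/ERR signalling; nearly all actives have a fitted effect of over 50% in size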). The method in brief: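 Quantitative HTS for antagonism: PGC/ERR cells received compounds after 6 h attachment and were incubated 18 h at 37 C, with luminescence (One-Glo) as the endpoint.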

The nature of assay [6]: qHTS assay to identify small molecule antagonists of the estrogen related receptor signaling pathway with the pleiotropic PPARgamma coactivator (PGC) cell viability counter screen (AID 1224822; also: series mostly up to about 46 µM). The method in brief: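 Seed PGC/ERR cells (2,000/well); incubate 6 h at 37 C/5% CO2; pin-transfer compounds in DMSO; incubate 17.5 h at 37 C; add CellTiter-Fluor; after 30 min read fluorescence.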

Assay [7] in a line: qHTS assay to identify small molecule antagonists of the estrogen related receptor (ERR) signaling pathway - cell viability counter screen (AID 1224818). Also: series mostly up to about 46 µM. The method in brief: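 Cells carrying the ERR pathway reporter were seeded and incubated for 6 hours before compound addition. After a 17.5-hour exposure at 37 C, live-cell protease activity was measured by CellTiter-Fluor fluorescence following 30 minutes of incubation.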

Assay [8] is described as follows: qHTS assay to identify small molecule antagonists of the estrogen related receptor (ERR) signaling pathway (AID 1224819;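 also: luminescence from an ERR-driven luciferase reporter measured with One-Glo reagent; series mostly up to about 46 µM; nearly all actives have a fitted effect of over 50% in size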). The method in brief:
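Compounds dissolved in DMSO were pin-transferred onto ERR cells that had been plated 6 h earlier, and cells were then incubated 18 h at 37 C; signal was luciferase luminescence via One-Glo.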

Assay [9] can be described thus: qHTS assay to identify small molecule agonists of the estrogen related receptor signaling pathway with the pleiotropic PPARgamma coactivator (PGC) (AID 1224823). The method, boiled down:
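Cell-based luciferase assay in the NTP-supplied PGC/ERR line, 2,000 cells/well; 18 h compound exposure at 37 C, luminescence after One-Glo.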

The structures appear in SMILES notation. Records with an inconclusive call do not appear. Activity calls are given as the source filed them. Unless noted, calls follow the shape of the dose curve; as a rule, active = well fitted curve in the direction sought with a large enough effect in the repeat runs; inconclusive = weak or mixed curves; inactive = no such curve, though single readings can be large; an effect the other way counts as inactive or inconclusive.
% is scaled to controls: 0 for no effect and ±100 for the full control effect.

Luciferin 4-monooxygenase (Photinus pyralis), sequence (P08659 whole entry, looked up): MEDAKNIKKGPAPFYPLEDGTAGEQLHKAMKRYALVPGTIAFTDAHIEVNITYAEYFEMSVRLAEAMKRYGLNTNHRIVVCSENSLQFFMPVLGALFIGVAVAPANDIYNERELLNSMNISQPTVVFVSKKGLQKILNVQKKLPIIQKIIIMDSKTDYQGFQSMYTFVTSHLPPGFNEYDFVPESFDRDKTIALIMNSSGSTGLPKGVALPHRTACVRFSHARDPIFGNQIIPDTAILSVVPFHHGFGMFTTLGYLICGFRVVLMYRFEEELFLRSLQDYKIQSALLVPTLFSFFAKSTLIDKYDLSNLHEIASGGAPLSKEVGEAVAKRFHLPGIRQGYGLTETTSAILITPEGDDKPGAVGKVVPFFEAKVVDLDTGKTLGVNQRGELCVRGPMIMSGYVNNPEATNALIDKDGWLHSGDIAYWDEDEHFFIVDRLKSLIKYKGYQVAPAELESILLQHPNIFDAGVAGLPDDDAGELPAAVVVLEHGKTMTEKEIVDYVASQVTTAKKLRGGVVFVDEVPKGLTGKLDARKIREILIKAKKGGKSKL

`CC(C)C(=O)OCc1ccccc1`: the Potency entry in [1], in assay [2], in [3] and in [4] was “inactive” in each case.
As to `O=C1OC(=O)c2ccc3c4c(ccc1c24)C(=O)OC3=O`, the Potency result in [1], in [2], in [3] and in [4] was “inactive” in each case.
As for `CC(C)=CC1CC(C)CCO1` (configuration not stated), the Potency entry in [1], in assay [2], in assay [3] and in assay [4] was “inactive” each time.
Consider `O=S(O)O`, for which the activity change, negative = cytotoxicity in assay [1] is -0.573% [at 19 µM] (inactive). In addition, the activity, negative = inhibition in assay [2] was 5.26% [at 19 µM] (inactive). Besides, the viability change, negative = cytotoxic in [3] is 0.472% [at 19 µM] (inactive). In addition, the activity change, negative = inhibition in assay [4] was -0.0072% [at 23.6 µM] (inactive).
As to `O=C1c2c(O)ccc([N+](=O)[O-])c2C(=O)c2c([N+](=O)[O-])ccc(O)c21`, the Potency in assay [1] was 48.1 µM (active); in [2], 27.1 µM (active); in assay [3] it was 27.1 µM (active); in assay [4], 62.7 µM (active).
On to `CCOC(=O)C1=C(C)NC(C)=C(C(=O)OCC)C1c1ccccc1/C=C/C(=O)OC(C)(C)C`, for which the Potency entry in [1] and in [4] was “inactive” throughout. The Potency in assay [2] and in [3] was 29.8 µM (active) each time.
`CC1=CCC(=O)O1`: the Potency entry in assay [1], in assay [2], in assay [3] and in assay [4] was “inactive” throughout.
Consider `COc1ccccc1C=O`, for which the Potency entry in assay [1], in assay [2], in assay [3] and in assay [4] was “inactive” each time.
Regarding `c1ccc(Sc2ccccc2)cc1`, the Potency entry in assay [1], in assay [2], in assay [3] and in assay [4] was “inactive” throughout.
For the compound `CC(C)=CCCC(C)CCOC(=O)C(C)C` (configuration not stated), the Potency entry in assay [1], in assay [2], in assay [3] and in [4] was “inactive” in each case.
Turning to `CCCCCCCC(C)=O`, the Potency result in assay [1], in assay [2], in [3] and in assay [4] was “inactive” throughout.
With `Cc1c(C(=O)O)cccc1[N+](=O)[O-]`, the Potency result in assay [1], in assay [2], in assay [3] and in assay [4] was “inactive” throughout.
Consider `C=CC(C)C#N` (configuration not stated), for which the Potency result in assay [1], in assay [2], in [3] and in [4] was “inactive” throughout.
For the compound `C=CC(=O)OCCN(CC)CC`, the Potency entry in assay [1], in assay [2], in assay [3] and in [4] was “inactive” each time.
As for `CCc1ccc(C)nc1`, the Potency result in assay [1], in assay [2], in assay [3] and in assay [4] was “inactive” throughout.
Take `CCO[Si](C)(C)OCC`: the Potency result in assay [1], in assay [2], in assay [3] and in assay [4] was “inactive” each time.
In the case of `N[C@@H](CSSC[C@H](N)C(=O)O)C(=O)O`, the activity change, negative = cytotoxicity in assay [1] was -1.26% [at 0.349 µM] (inactive). For the same compound, the activity, negative = inhibition in assay [2] was 36.8% [at 0.349 µM] (inactive). The viability change, negative = cytotoxic in assay [3] is 4.71% [at 0.349 µM] (inactive). In addition, in [4], the activity change, negative = inhibition was -0.457% [at 0.435 µM] (inactive).
Regarding `CC1(C)C(=O)N(CO)C(=O)N1CO`, the Potency entry in assay [1], in [2], in [3] and in assay [4] was “inactive” each time.
As for `CC1=CP(=O)(c2ccccc2)CC1` (configuration not stated), the Potency entry in assay [1], in [2], in assay [3] and in [4] was “inactive” each time.
Turning to `c1cc[nH]c1`, the Potency result in [1], in assay [2], in assay [3] and in [4] was “inactive” throughout.
For `CC(C)(C)c1cc(CCC(=O)NCCCCCCNC(=O)CCc2cc(C(C)(C)C)c(O)c(C(C)(C)C)c2)cc(C(C)(C)C)c1O`, the Potency entry in assay [1], in assay [2], in [3] and in [4] was “inactive” throughout.
For the compound `C=CC/C=C/C/C=C/C/C=C/C`, the Potency result in assay [1], in assay [2], in assay [3] and in [4] was “inactive” in each case.
Regarding `OCCC(O)CO` (configuration not stated), the Potency result in assay [1], in [2], in assay [3] and in assay [4] was “inactive” throughout.
Take `CC(=O)O[C@@H]1C[C@@H]2CC[C@@]1(C)C2(C)C`: the Potency entry in assay [1], in [2], in [3] and in assay [4] was “inactive” throughout.
For `CCN=C1C=CC(=C(c2ccc(N(CC)CC)cc2)c2ccc(N(CC)CC)cc2)c2ccccc21`, the Potency is 24.2 µM (active) in assay [1], 4.83 µM (active) in assay [2], 8.58 µM (active) in [3] and 28.1 µM (active) in assay [4].
`CN(C)CCN1CCOCC1`: the Potency result in assay [1], in assay [2], in assay [3] and in assay [4] was “inactive” throughout.
For the compound `CCOCOCC`, the Potency result in assay [1], in assay [2], in assay [3] and in [4] was “inactive” each time.
For `C/C=C/CO`, the Potency entry in assay [1], in assay [2], in assay [3] and in assay [4] was “inactive” in each case.
On to `OCCN1CN(CCO)CN(CCO)C1`, for which the Potency result in assay [1], in assay [2], in assay [3] and in [4] was “inactive” throughout.
In the case of `COC(=O)CC(C)CCC=C(C)C` (configuration not stated), the Potency result in assay [1], in [2], in assay [3] and in assay [4] was “inactive” in each case.
On to `CCOC(=O)CC(C)O` (configuration not stated), for which the Potency result in assay [1], in assay [2], in assay [3] and in assay [4] was “inactive” each time.
For the compound `C[Si](C)O[Si](C)C`, the Potency entry in assay [1], in assay [2], in assay [3] and in [4] was “inactive” in each case.
Regarding `S=P(N1CC1)(N1CC1)N1CC1`, the call in assay [5] was inactive. In addition, the Potency result in assay [6] is “inactive”.
On to `COc1ccccc1OCCNCC(O)COc1cccc2[nH]c3ccccc3c12` (configuration not stated), for which the compound was classed as inactive in assay [5].
For the compound `Clc1ccccc1CN1CCc2sccc2C1`, the Potency result in assay [1] and in [3] was “inactive” each time.
As for `C=C(c1ccc(C(=O)O)cc1)c1cc2c(cc1C)C(C)(C)CCC2(C)C`, the Potency in assay [1] was 61.1 µM (active); in assay [3] it was 54.5 µM (active).
As for `CNC(=S)NN`, in [1], the Potency entry was “inactive”. The Potency in assay [3] is 15.4 µM (active).
As to `CN1[C@@H]2CC[C@H]1CC(OC(=O)C(CO)c1ccccc1)C2` (some centres not stated), the Potency entry in assay [1] and in assay [3] was “inactive” each time.
For `Oc1cc2ccccc2cc1O`, the Potency result in assay [1], in assay [3] and in [4] was “inactive” throughout.
In the case of `CC1CCCNC1` (configuration not stated), the Potency entry in assay [1] and in assay [3] was “inactive” each time.
For `CC(C)OC(=O)c1cc(C(=O)OC(C)C)cc([N+](=O)[O-])c1`, the Potency result in [1], in [7], in assay [8] and in [6] was “inactive” throughout. Further, the call in assay [5] and in assay [9] was inactive.
Consider `Cc1cnccn1`, for which the Potency entry in [1], in [3] and in assay [4] was “inactive” each time.
Regarding `CCN(CC)CCCN(c1ccccc1)C1Cc2ccccc2C1`, the Potency entry in assay [1], in assay [7], in [6] and in assay [4] was “inactive” throughout.
